KCNQ2 block: KCNQ2 (rat) channel inhibition; actives 1.1% (n = 310,000); CHO-K1 KCNQ2, FluxOR thallium flux, 20 min; hits give low values; O88943; B-score at 10 µM;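 active = fluorescence ratio B-score at most minus 3 library SDs, with starting brightness B-score within 2 library SDs, cut at about -5.5 in these data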
KCNQ2 pot: enhances the rat KCNQ2 potassium channel; O88943; B-score at 10 µM; CHO-K1 KCNQ2, FluxOR thallium flux fluorescence; hits give high values; actives 0.54% (n = 310,000);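 active = fluorescence ratio B-score at least 3 SD of library B-scores, with initial fluorescence B-score within 3 of them, cut at about 5.3 in these data; same plate scores as AID 2156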;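 note: B-score of peak minus minimum over baseline fluorescence ratio after K+ and Tl+ stimulus; positive B-score means potentiation of KCNQ2 with more thallium influx and brighter signal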
Starred values were filed as active, the others as inactive; i = inactive; . = no result given. This is a sample that favours compounds with a hit; in the whole collection about 1.6% have one here.

SMILES | KCNQ2 block | KCNQ2 pot
O=C(CNS(=O)(=O)c1ccc(Br)s1)NCc1ccc(F)cc1 | -5.9* | -5.9
O=C(CCn1ccc2cc(S(=O)(=O)N3CCCC3)ccc21)NCc1cccc(F)c1 | i | 1.5
NC(=O)CCN1CCN(C(=O)c2ccc3nc(Cc4cccc(Cl)c4)oc3c2)CC1 | i | 0.72
Cc1ccc(COc2cccc3c2CCN(Cc2ccc(F)cc2)C3=O)cc1 | i | .
O=C1N=C(N2CCOCC2)S/C1=C\c1cccs1 | i | 8.8*
Cc1cc(N/N=C/c2ccccc2Cl)nc(NCc2ccccc2)n1 | -6.4* | -6.4
O=C(CSc1ncnc2scc(-c3ccccc3)c12)N1CCN(c2ccccc2F)CC1 | -6.2* | -6.2
CC12CCC(=O)N1C(C(=O)NCCc1ccccc1)CS2 (stereo not given) | i | .
CCOC(=O)c1cnc2ccc(C(=O)OC)cc2c1NCCc1ccc(OC)c(OC)c1 | i | .
O=C1c2ccccc2NC(c2ccc(F)cc2)N1Cc1ccco1 (stereo not given) | i | 0.53
CCOC(=O)CSC1=C(C#N)C(c2ccc3c(c2)OCO3)CC(=O)N1 (stereo not given) | i | 0.26
CC1(c2nnc(-c3ccc(F)cc3)o2)CC(c2ccncc2)=NO1 (stereo not given) | i | 0.97
CC1CCCC(NC(=O)c2ccc3snnc3c2)C1C (stereo not given) | i | .
C/C(=N\NC(=O)CN1CCN(Cc2ccccc2)CC1)c1cccs1 | i | 0.08
O=C(CSc1nnc(COc2ccc(F)cc2)o1)N1CCCCC1 | i | 0.66
CC12CCC(c3c(C(=O)Nc4nccs4)nn(-c4ccccc4)c31)C2(C)C (stereo not given) | -8.3* | -8.3
COc1ccc([C@H]2[C@H](C(=O)OC(C)(C)C)N3N=Cc4ccccc4C3C23C(=O)c2ccccc2C3=O)cc1OC (stereo not given in full) | i | .
O=[N+]([O-])c1ccc([N+](=O)[O-])c(Nc2ccc(N3CCOCC3)cc2)c1 | i | .
Fc1ccc(COc2ccc(Br)cc2CNCc2ccncc2)cc1 | i | .
CCN1CCN(c2ccc(N3CCN(S(=O)(=O)c4ccc(C)c([N+](=O)[O-])c4)CC3)nn2)CC1 | i | 0.68
COc1cccc(NC(=O)N(C2CCCCC2)C(C)c2cccs2)c1 (stereo not given) | -5.7* | -5.7
Cc1cc(C)c(S(=O)(=O)N2CCCc3ccccc32)c(C)c1 | i | .
COc1ccccc1N1CCN(C(=O)Cn2nc3n(C)c4ccccc4n3c(=O)c2=O)CC1 | i | .
CCCn1cc(CN2CCC(n3nccc3NC(=O)C(OC)c3ccccc3)CC2)c(C)n1 (stereo not given) | i | 0.06
CCc1ccc(OCC(=O)NNC(=S)NC(=O)C2CCCCC2)c(Br)c1 | i | .
SMILES | KCNQ2 block | KCNQ2 pot
CCCN(CCC)C(=O)CC(c1ccccc1)c1cc(C)ccc1O (stereo not given) | -6* | -6
O=C(NC1CCOCC1)C1CCC(=O)N(Cc2cccc(C(F)(F)F)c2)C1 (stereo not given) | i | 0.74
COc1ccc(C(=O)Nc2c(C(C)(C)C)nn(C)c2C(C)(C)C)cc1 | i | .
COc1ccc(Cl)cc1NC(=S)N(Cc1ccc(C(=O)O)cc1)Cc1ccc(OC)c(OC)c1 | i | .
Fc1ccc(-c2csc(=S)[nH]2)cc1 | i | 11*
NC(CSCc1cccc(Br)c1)C(=O)O (stereo not given) | -6* | -6
CC1=C(C(=O)Nc2ccccc2)C(c2ccco2)C(C#N)=C(SCc2ccccc2)N1 (stereo not given) | -6.5* | -6.5
O=C(CSc1nncn1-c1ccccc1)NC1CCCCC1 | i | 0.76
Cc1ccc(S(=O)(=O)C/N=C(/NC(=S)N(c2ccccc2)c2ccccc2)c2ccccc2)cc1 | -5.9* | -5.9
Cc1ccc(S(=O)(=O)NCc2csc(-c3cccs3)n2)cc1 | i | .
COC(=O)c1c(-c2ccc(C)cc2)csc1NC(=O)Cc1ccc(OC)c(OC)c1 | -6.8* | -6.8
O=C1NC2(CCCCCCC2)C(=O)N1Cc1ccc(F)cc1 | i | .
Cc1cccc(C(=O)O/N=C2/CC3CCC2(C)C3(C)C)c1 (stereo not given) | -5.7* | -5.7
Cc1cccc(COCC(Cc2ccccc2)N2CCN(C(=O)c3cccc(Cl)c3)CCC2=O)c1 (stereo not given) | i | .
CCOC(=O)c1ccc(N2CCCCC2)c(NS(=O)(=O)c2ccc(C)cc2)c1 | -7.3* | -7.3
O[C@@H](CNC[C@H](O)c1ccccc1)c1ccccc1 | i | .
CCCCN(CCCC)C(=O)C1(P(=O)(c2ccccc2)c2ccccc2)CCC1 | -6.2* | -6.2
CC(C)C1=NN(C(=O)c2ccccc2)C(O)(C(C)(C)C)C1 (stereo not given) | i | 7.1*
O=C(NNC1=C(C(=O)C(F)(F)F)CCC1)c1cccc(O)c1 | i | 4.4
COc1ccc(CC(=O)N/N=C(/C)CC(=O)N(C)c2ccccc2)cc1 | i | .
CC(C)CSc1nc2c(=O)[nH][nH]c(=O)c2n1Cc1ccccc1 | i | 0.63
CCCCNC(=S)NNC(=O)C1=NN(c2cc(C)ccc2C)C(=O)CC1 | i | 0.25
CS(=O)(=O)N(CC(=O)N1CCc2ccccc2C1)Cc1ccc(Cl)cc1 | -6* | -6

Assay outcomes from PubChem BioAssay.
